Assay results published in PubChem BioAssay (Tox21).
Several values for one entry are separate records, joined by “and”; a condition that tells them apart may be missing. Identical values can stand only once. Records with an inconclusive call do not appear. A structure can be active in one record and inactive in another. Activity calls are given as the source filed them. Calls follow the shape of the dose curve; as a rule, active = well fitted curve in the direction sought with a large enough effect in the repeat runs; inconclusive = weak or mixed curves; inactive = no such curve, though single readings can be large; an effect the other way counts as inactive or inconclusive.

How the values were obtained:
[1] = A CellTox Green Cytotoxicity Assay to monitor cytotoxicity in HEK293 cells - 40 hour (AID 1224871); also: nearly all actives have a fitted effect of over 45% in size; also: potency is read from the fitted curve at half-maximal effect
Procedure, shortened: (§1)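 Read-out: fluorescence of a cell-impermeant cyanine dye staining DNA of dead cells, proportional to cytotoxicity. HEK293, 600 cells/well with reagent, compound (23 nL DMSO) added after 5 h; reads at 0, 8, 16, 24, 32, 40 h.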

[2] = qHTS RealTime-Glo MT Cell Viability Assay in HEK293 cells - 16 hour (AID 1224872); also: nearly all actives have a fitted effect of over 50% in size; also: potency is read from the fitted curve at half-maximal effect; as to activity change, negative = cytotoxicity: top concentration of the series differs between compounds
Procedure, shortened: (§2)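 Viability tracked continuously by luminescence as live cells reduce a prosubstrate for NanoLuc; HEK293 cells preincubated 5 h, compound-treated at 37 C, and read at 0, 8, 16, 24, 32 and 40 h.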

[3] = qHTS RealTime-Glo MT Cell Viability Assay in HEK293 cells - 40 hour (AID 1224874); conditions: RealTime-Glo luminescence; max response: stronger effect = lower value; also: nearly all actives have a fitted effect of over 50% in size; also: potency is read from the fitted curve at half-maximal effect
Procedure, shortened: (§3)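 Luminescence readout at each listed time point; HEK293, 600 cells/well, RealTime-Glo MT reagent added with cells; compounds pinned (23 nL in DMSO) after 5 h at 37 C; continuous culture at 37 C.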

[4] = A CellTox Green Cytotoxicity Assay to monitor cytotoxicity in HepG2 cells - 16 hour (AID 1224876); also: nearly all actives have a fitted effect of over 45% in size; also: potency is read from the fitted curve at half-maximal effect
Procedure, shortened: (§4)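 HepG2, 600 cells/well premixed w/ CellTox Green; 5 h settle, 37 C/5% CO2; pintool cpd add (DMSO); 37 C, 40 h; fluorescence read at 0, 8, 16, 24, 32, 40 h.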

[5] = qHTS RealTime-Glo MT Cell Viability Assay in HepG2 cells - 32 hour (AID 1224877); also: nearly all actives have a fitted effect of over 55% in size; also: potency is read from the fitted curve at half-maximal effect
Procedure, shortened: (§5)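 Viability was tracked continuously by NanoLuc luminescence from prosubstrate reduced by living HepG2 cells, at successive time points over 40 h of compound exposure. Cells with reagent were preincubated 5 h at 37 °C before compound addition.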

[6] = A CellTox Green Cytotoxicity Assay to monitor cytotoxicity in HepG2 cells - 24 hour (AID 1224878); also: nearly all actives have a fitted effect of over 45% in size; also: potency is read from the fitted curve at half-maximal effect
Procedure, shortened: as §4

[7] = A CellTox Green Cytotoxicity Assay to monitor cytotoxicity in HepG2 cells - 40 hour (AID 1224879); also: nearly all actives have a fitted effect of over 40% in size; also: potency is read from the fitted curve at half-maximal effect
Procedure, shortened: as §4

[8] = qHTS RealTime-Glo MT Cell Viability Assay in HEK293 cells - 0 hour (AID 1224880); also: top concentration of the series differs between compounds; nearly all actives have a fitted effect of over 45% in size
Procedure, shortened: as §3

[9] = A CellTox Green Cytotoxicity Assay to monitor cytotoxicity in HEK293 cells - 32 hour (AID 1224881); also: nearly all actives have a fitted effect of over 40% in size; also: potency is read from the fitted curve at half-maximal effect
Procedure, shortened: as §1

[10] = A CellTox Green Cytotoxicity Assay to monitor cytotoxicity in HepG2 cells - 0 hour (AID 1224882); also: nearly all actives have a fitted effect of over 35% in size; also: potency is read from the fitted curve at half-maximal effect
Procedure, shortened: as §4

[11] = A CellTox Green Cytotoxicity Assay to monitor cytotoxicity in HEK293 cells - 8 hour (AID 1224884); also: nearly all actives have a fitted effect of over 35% in size
Procedure, shortened: as §1

[12] = A CellTox Green Cytotoxicity Assay to monitor cytotoxicity in HEK293 cells - 16 hour (AID 1224888); also: nearly all actives have a fitted effect of over 35% in size; also: potency is read from the fitted curve at half-maximal effect
Procedure, shortened: as §1

[13] = qHTS RealTime-Glo MT Cell Viability Assay in HepG2 cells - 0 hour (AID 1224889); also: nearly all actives have a fitted effect of over 50% in size
Procedure, shortened: as §5

[14] = A CellTox Green Cytotoxicity Assay to monitor cytotoxicity in HepG2 cells - 8 hour (AID 1224890); also: nearly all actives have a fitted effect of over 45% in size; also: potency is read from the fitted curve at half-maximal effect
Procedure, shortened: as §4

[15] = A CellTox Green Cytotoxicity Assay to monitor cytotoxicity in HEK293 cells - 24 hour (AID 1224875); also: nearly all actives have a fitted effect of over 45% in size; also: potency is read from the fitted curve at half-maximal effect; as to activity change: series mostly up to about 77 µM
Procedure, shortened: as §1

[16] = A CellTox Green Cytotoxicity Assay to monitor cytotoxicity in HepG2 cells - 32 hour (AID 1224883); also: nearly all actives have a fitted effect of over 50% in size; also: potency is read from the fitted curve at half-maximal effect
Procedure, shortened: as §4

[17] = qHTS RealTime-Glo MT Cell Viability Assay in HepG2 cells - 16 hour (AID 1224885); also: nearly all actives have a fitted effect of over 50% in size; also: potency is read from the fitted curve at half-maximal effect
Procedure, shortened: as §5

[18] = qHTS RealTime-Glo MT Cell Viability Assay in HEK293 cells - 24 hour (AID 1224886); also: nearly all actives have a fitted effect of over 50% in size; also: potency is read from the fitted curve at half-maximal effect; as to activity change, negative = cytotoxicity: top concentration of the series differs between compounds
Procedure, shortened: as §2

[19] = qHTS RealTime-Glo MT Cell Viability Assay in HEK293 cells - 8 hour (AID 1224887); also: nearly all actives have a fitted effect of over 50% in size; also: potency is read from the fitted curve at half-maximal effect; as to activity change, negative = cytotoxicity: top concentration of the series differs between compounds
Procedure, shortened: as §3

[20] = qHTS RealTime-Glo MT Cell Viability Assay in HepG2 cells - 8 hour (AID 1224873); also: nearly all actives have a fitted effect of over 55% in size
Procedure, shortened: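 Real-time viability: cells seeded at 600 per well together with NanoLuc and cell-permeant prosubstrate, compounds added after 5 h incubation. Luminescence tracked at 0, 8, 16, 24, 32 and 40 h of exposure.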
% is scaled to controls: 0 for no effect and ±100 for the full control effect.

Nc1c2ccccc2nc2ccccc12
inactive: Potency [8] | Potency [10] | Potency [11] | Potency [12] | Potency [13] | Potency [14]
inactive and 13.4 µM (active): Potency [4]
active: Potency [1] 24.2 µM | Potency [2] 19.2 µM | Potency [3] 4.83 µM and 2.39 µM | Potency [5] 24.2 µM and 10.7 µM | Potency [6] 10.7 µM | Potency [7] 10.8 µM and 10.7 µM | Potency [9] 43.1 µM

[O-][n+]1ccccc1SSc1cccc[n+]1[O-]
active: Potency [1] 1.31 µM | Potency [2] 1.31 µM | Potency [15] 4.65 µM | Potency [4] 9.28 µM | Potency [5] 165 nM | Potency [6] 1.47 µM | Potency [7] 0.329 µM | Potency [9] 2.93 µM | Potency [10] 11.7 µM | Potency [16] 0.585 µM | Potency [17] 0.233 µM | Potency [18] 1.31 µM | Potency [12] 8.27 µM | Potency [14] 10.4 µM
inactive: activity change, negative = cytotoxicity [8] -7.04% [at 15.8 µM] | activity change, negative = cytotoxicity [13] -1.89% [at 15.8 µM]

N=C1C=CC(=C(c2ccc(N)cc2)c2ccc(N)cc2)C=C1
inactive: Potency [1] | Potency [15] | Potency [4] | Potency [6] | Potency [7] | Potency [9] | Potency [10] | Potency [16] | Potency [11] | Potency [12] | Potency [13] | Potency [14]
active: Potency [2] 3.09 µM | Potency [3] 1.95 µM | Potency [5] 24500 nM | Potency [18] 3.47 µM

CCN(CCC#N)c1ccc(N=Nc2c(Cl)cc([N+](=O)[O-])cc2Cl)cc1
inactive: Potency [1] | Potency [2] | max response [3] -15.8% | Potency [15] | Potency [4] | Potency [6] | Potency [7] | Potency [8] | Potency [9] | Potency [10] | Potency [16] | Potency [11] | Potency [18] | Potency [19] | Potency [12] | Potency [13] | Potency [14]

CC[C@@]1(O)C(=O)OCc2c1cc1n(c2=O)Cc2c-1nc1ccccc1c2/C=N/OC(C)(C)C
inactive: Potency [1] | Potency [20] | Potency [15] | Potency [8] | Potency [9] | Potency [10] | Potency [11] | Potency [12] | Potency [13] | Potency [14]
active: Potency [3] 0.0239 µM | Potency [4] 3.38 µM | Potency [6] 0.848 µM | Potency [7] 1.07 µM | Potency [16] 1.07 µM | Potency [18] 0.0239 µM

Oc1cccc(-c2c3nc(c(-c4cccc(O)c4)c4ccc([nH]4)c(-c4cccc(O)c4)c4nc(c(-c5cccc(O)c5)c5ccc2[nH]5)CC4)C=C3)c1
inactive: Potency [1] | Potency [15] | Potency [4] | Potency [5] | Potency [6] | Potency [7] | Potency [9] | Potency [10] | Potency [16] | Potency [11] | Potency [12] | Potency [13] | Potency [14]
active: Potency [2] 23.9 µM | Potency [19] 23.9 µM

Cc1ccc2oc(CN(Cc3ccccc3)C(=O)Nc3c(F)cc(F)cc3F)c(-c3ccc(Cl)cc3)c2c1
inactive: Potency [1] | Potency [2] | Potency [15] | Potency [4] | Potency [6] | Potency [7] | Potency [9] | Potency [10] | Potency [16] | Potency [11] | Potency [18] | Potency [19] | Potency [12] | Potency [13] | Potency [14]

CCCCCCCCCCCCCCCS(=O)(=O)Oc1ccccc1
inactive: Potency [1] | Potency [20] | max response [3] -18% | Potency [15] | Potency [4] | Potency [6] | Potency [7] | Potency [8] | Potency [9] | Potency [10] | Potency [16] | Potency [17] | Potency [12] | Potency [13] | Potency [14]

CCN1/C(=C/C=C/c2sc3ccccc3[n+]2CC)Sc2ccccc21
active: Potency [1] 9.28 µM | Potency [2] 1.04 µM | Potency [6] 1.85 µM | Potency [7] 1.17 µM | Potency [9] 10.4 µM | Potency [16] 1.17 µM | Potency [18] 1.17 µM
inactive: cytotoxicity increase [4] -2.11% [at 15.8 µM] | activity change, negative = cytotoxicity [8] -8.36% [at 15.8 µM] | cytotoxicity [10] -4.71% [at 15.8 µM] | activity change, negative = cytotoxicity [19] -21.6% [at 15.8 µM] | activity change [12] -3.87% [at 15.8 µM, stronger effect = higher value] | activity change, negative = cytotoxicity [13] -13.2% [at 15.8 µM] | cytotoxicity increase [14] -7.07% [at 15.8 µM]

O=C(OC[C@H]1O[C@@H](OC(=O)c2cc(O)c(O)c(OC(=O)c3cc(O)c(O)c(O)c3)c2)[C@H](OC(=O)c2cc(O)c(O)c(OC(=O)c3cc(O)c(O)c(O)c3)c2)[C@@H](OC(=O)c2cc(O)c(O)c(OC(=O)c3cc(O)c(O)c(O)c3)c2)[C@@H]1OC(=O)c1cc(O)c(O)c(OC(=O)c2cc(O)c(O)c(O)c2)c1)c1cc(O)c(O)c(OC(=O)c2cc(O)c(O)c(O)c2)c1
inactive: cytotoxicity increase [1] -40.6% [at 15.8 µM] | activity change, negative = cytotoxicity [2] -9.99% [at 15.8 µM] | activity change [15] -38.6% [at 15.8 µM, stronger effect = higher value] | cytotoxicity increase [4] -47.1% [at 15.8 µM] | cytotoxicity [6] -52.4% [at 15.8 µM] | cytotoxicity increase [7] -56% [at 15.8 µM] | activity change, negative = cytotoxicity [8] -3.48% [at 15.8 µM] | cytotoxicity increase [9] -42.7% [at 15.8 µM] | cytotoxicity [10] -19.7% [at 15.8 µM] | cytotoxicity increase [11] -34.5% [at 15.8 µM] | activity change, negative = cytotoxicity [18] -14.1% [at 15.8 µM] | activity change, negative = cytotoxicity [19] -15.8% [at 15.8 µM] | activity change [12] -38.7% [at 15.8 µM, stronger effect = higher value] | activity change, negative = cytotoxicity [13] -17.5% [at 15.8 µM] | cytotoxicity increase [14] -46.2% [at 15.8 µM]

COc1ccc(CN2CCN(C(c3ccc(F)cc3)c3ccc(F)cc3)CC2)c(OC)c1OC
inactive: Potency [15] | Potency [4] | Potency [6] | Potency [8] | Potency [9] | Potency [10] | Potency [11] | Potency [12] | Potency [13] | Potency [14]
active: Potency [1] 4.77 µM | Potency [2] 9.52 µM | Potency [3] 16.9 µM | Potency [7] 10.7 µM | Potency [16] 10.7 µM | Potency [18] 9.52 µM | Potency [19] 19 µM

O=C1CCCCCN1SSN1CCCCCC1=O
inactive: Potency [2] | Potency [20] | Potency [15] | Potency [4] | Potency [8] | Potency [10] | Potency [18] | Potency [19] | Potency [12] | Potency [13] | Potency [14]
active: Potency [1] 49 µM | Potency [7] 54.9 µM
